# DT40 TDP1 CPT: DT40-hTDP1 cell growth loss with CPT; chicken DT40 Tdp1-/-;hTDP1 cells + 20 nM CPT, ATP luminescence, 48 h; Potency, µM (top dose mostly 46.2 µM), without a hit: top-dose activity change, negative = growth inhibition, usual class: inhibitors; 420,000 compounds, 12% hits; note: potency is the fitted concentration of half-maximal effect; nearly all actives have a fitted effect of over 55% in size
#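 Cell growth measured by CellTiter-Glo luminescence after a minimum 48 h, 37 C compound exposure with 20 nM CPT in Tdp1-knockout DT40 cells stably expressing hTDP1, seeded 400/well; qHTS titration format.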
# CtBP-E1A blk: inhibitors of CtBP/E1A interaction. AlphaScreen GST-E1A/His-CtBP binding, 1536-well; stronger effect = lower value. activity change, % (test concentration not listed). 340,000 compounds, 0.49% hits; in the data active = activity change below about -65%; inconclusive = mostly about -30% to -63%
#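 Steps: dispense buffer (Tris pH 8.0, NaCl 300 mM, TCEP 1 mM, BSA, Tween 20); add 5X protein mix (GST-E1A, His-CtBP, 125 nM each); pin 23 nL compound; 2 h at 37 °C, dark; add 5X beads (50 ug/mL); 1 h; read.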
# IL-1B inflam inh: inhibitors of inflammasome signaling (IL-1 beta secretion). THP-1 LPS/ATP IL-1B secretion, AlphaLISA, 16 h; stronger effect = lower value. activity change, % at 57.5 µM. 360,000 compounds, 4.7% hits; in the data active = activity change below about -50%; inconclusive = mostly about -30% to -49%
#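 THP-1 cells pretreated 1 hr with compounds (up to 57.5 uM final), then stimulated with LPS (250 ng/mL final) plus ATP (1.25 mM final); secreted IL-1B measured by AlphaLISA after 16 hr, decreased signal indicating inhibition.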
# DT40 TDP1 no CPT: qHTS for Inhibitors of human tyrosyl-DNA phosphodiesterase 1 (TDP1): qHTS in cells in absence of CPT; Potency, µM (highest dose often 46.2 µM), inactives show at the highest dose activity change, negative = growth inhibition, most hits filed as inhibitors; 420,000 compounds, 15% hits; AID 686978, 2013; DT40 Tdp1-/- hTDP1 cells, no CPT, ATP luminescence, 48 h; note: potency is the fitted concentration of half-maximal effect; nearly all actives have a fitted effect of over 55% in size
#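 Cells were dispensed at 400 per well, compounds added by pin tool, plates incubated ≥48 hr at 37 °C, then CellTiter-Glo added for 30 min at room temperature before luminescence reading. Line: DT40 Tdp1-/- complemented with hTDP1; camptothecin omitted.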
# TDP1 inh: inhibitors of human tyrosyl-DNA phosphodiesterase TDP1 | recombinant TDP1, AlphaScreen DNA substrate cleavage | 350,000 compounds, 0.28% hits | Potency, µM (highest dose often 130 µM), for the others: top-dose activity change, negative = inhibition, hits mostly inhibitors | Q9NUW8; note: potency is the fitted concentration of half-maximal effect; nearly all actives have a fitted effect of over 40% in size
# Target sequence (Q9NUW8 whole entry, looked up): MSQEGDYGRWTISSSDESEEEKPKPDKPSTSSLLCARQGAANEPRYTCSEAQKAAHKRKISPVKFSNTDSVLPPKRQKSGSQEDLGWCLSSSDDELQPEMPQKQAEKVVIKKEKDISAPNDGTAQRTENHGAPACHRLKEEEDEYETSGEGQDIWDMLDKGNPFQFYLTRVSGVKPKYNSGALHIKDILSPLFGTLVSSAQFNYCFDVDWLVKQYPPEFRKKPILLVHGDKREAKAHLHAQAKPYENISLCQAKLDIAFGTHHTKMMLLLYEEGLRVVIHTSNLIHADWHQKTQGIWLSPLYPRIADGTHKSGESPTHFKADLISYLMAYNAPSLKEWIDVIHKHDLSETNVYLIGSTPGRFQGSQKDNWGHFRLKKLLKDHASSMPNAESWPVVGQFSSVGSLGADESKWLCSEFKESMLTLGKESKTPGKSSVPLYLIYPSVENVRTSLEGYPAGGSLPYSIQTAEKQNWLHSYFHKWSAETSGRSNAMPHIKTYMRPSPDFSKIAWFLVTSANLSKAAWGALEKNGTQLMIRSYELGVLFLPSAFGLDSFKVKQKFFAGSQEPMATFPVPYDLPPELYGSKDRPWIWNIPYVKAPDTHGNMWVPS
#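 Here, a 5' biotin and 3' phosphotyrosine-FITC DNA oligonucleotide reports Tdp1 activity: intact substrate bridges AlphaScreen beads, while cleavage leaves a 3' phosphate and drops signal. All incubations at room temperature.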
# Six1-Eya2 inh: blocks human Six1 binding to Eya2; 360,000 compounds, 0.56% hits; Q15475+O00167; activity change, % (test concentration not listed); AlphaScreen GST-Six1/His-Eya2 binding, biochemical; stronger effect = lower value; in the data active = activity change below about -65%; inconclusive = mostly about -30% to -63%
#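 AlphaScreen with GST-Six1 and His-Eya2 (5X mix: 250 nM and 500 nM), glutathione donor and nickel acceptor beads; buffer 50 mM Tris pH 8.0, 300 mM NaCl, 1 mM TCEP; 1 h at 37 C in the dark.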
# The depositor's hits bear a star; ? = inconclusive; . = no result given. Hits are enriched below; roughly 18% of the tested compounds scored in any of these assays. Unless noted, calls come from the whole dose curve; as a rule, active = well fitted curve in the direction sought with a large enough effect; inconclusive = small, poorly fitted or top-dose-only effect, or another doubt; inactive = no such curve, though single readings can be large; an effect the other way counts as inactive or inconclusive. % is set by controls: 0 for no effect and ±100 for the full control effect.
SMILES,DT40 TDP1 CPT,CtBP-E1A blk,IL-1B inflam inh,DT40 TDP1 no CPT,TDP1 inh,Six1-Eya2 inh
O=Cc1ccc(Oc2ncccn2)cc1,6%,0,0,8%,0%,-1
COC(=O)[C@]12CCCCC=C1N(Cc1ccc3c(c1)OCO3)C(=O)[C@H](CC(=O)N1CCCCC1)C2,?,-16,-9,?,.,1
CN(CC(=O)Nc1ccccc1C(F)(F)F)C(=O)COc1ncnc2sccc12,2%,2,15,-7%,3%,2
CC(C)c1ccc(NC(=O)c2ccc(NS(C)(=O)=O)cc2)cc1,2.9µM*,.,-10,4.6µM*,0%,10
COc1ccccc1C1CN(c2ccccc2)N=C1c1cccs1 (centres undefined),?,10,22,?,7.9µM*,126
CCCOc1cccc(/C=N/NC(=O)c2csc(C)c2C)c1,-25%,5,14,-22%,3%,-2
CC(=O)c1ccc(Sc2ccccc2)cc1,-5%,23,8,-5%,0%,23
CC(C)(C)OC(=O)C1=CC[C@@H](c2ccc(Cl)c(Cl)c2)N(S(=O)(=O)c2ccc(F)cc2)[C@H]1c1cccc(F)c1,?,7,3,15µM*,.,0
C=CCC1(CC=C)CCCN1C(=O)c1cc(COc2ccccc2SC)on1,?,11,-1,21µM*,-7%,3
COc1ccc(-n2nnnc2C(CCSC)N2CCN(C/C=C/c3ccccc3)CC2)cc1 (centres undefined),?,-25,?,?,.,-26
CCn1c(=O)sc2cc(NC(=O)c3cccc(OC)c3)ccc21,?,.,.,?,-10%,.
Cc1c(NC(=O)c2ccc3c(c2)OCO3)cccc1-c1nc2ncccc2o1,-26%,2,-11,?,5%,0
CC(=O)c1ccc(Nc2cc(C)nc3c(C)cccc23)cc1,1.3µM*,.,-7,1.3µM*,6%,1
CC(=O)c1cccc(-c2ccnc3c2CC(C(=O)Nc2ccccc2)O3)c1 (centres undefined),16µM*,18,-5,?,.,9
O=S(=O)(c1ccccc1)N1CCC2(CC1)CN(c1ccccc1)C2,-2%,.,.,?,.,.
COCCCNC(=O)/C(C#N)=C/c1c(N2CCN(c3ccccc3)CC2)nc2ccccn2c1=O,?,-4,0,15µM*,.,-15
O=C(CSCc1ccc(Cl)cc1)Nc1cc([N+](=O)[O-])ccc1O,?,-24,?,18µM*,0%,-12
CCOC(=O)C1=C[C@@H](C(C)C)N(S(=O)(=O)c2ccc(C)cc2)[C@H]1c1ccc(C(C)C)cc1,?,10,4,18µM*,.,11
COc1cccc(CN(C)C(=O)c2cccc(S(=O)(=O)Nc3cccc(C)c3)c2)c1OC,23µM*,-3,-12,16µM*,.,-9
O=C(NC1CCCCC1)N1CCCCCCC1,?,-2,10,-5%,1%,13
CC(=O)NCCNC(=O)C1(C)Cc2c(-c3ccc(C(N)=O)cc3)ccnc2O1 (centres undefined),0%,11,15,0%,.,3
Nc1nc(-c2cc3ccccc3o2)cs1,6%,-11,-75*,-16%,2%,-9
O=C(Nc1cccc(C(=O)N2CCOCC2)c1)c1ccccc1Cl,-11%,19,0,-12%,1%,7
CCOC(=O)c1ccc(NC(=S)NCCC2=CCCCC2)cc1,29µM*,7,28,21µM*,-2%,-6
CCc1nc2ccc(C(=O)NCc3ccc(SC)cc3)cc2nc1CC,?,.,.,?,2%,.
SMILES,DT40 TDP1 CPT,CtBP-E1A blk,IL-1B inflam inh,DT40 TDP1 no CPT,TDP1 inh,Six1-Eya2 inh
CCCCN1C(=O)C(O)(CC(=O)c2ccc(C(C)(C)C)cc2)c2ccccc21 (centres undefined),21µM*,.,.,15µM*,.,.
N#C/C(=C(/O)COC(=O)CSc1ccc2ccccc2c1)c1nc2ccccc2[nH]1,5.2µM*,-1,-105*,2.9µM*,0%,-7
COC(=O)c1ccccc1NC(=O)CCCN1C(=O)C(c2ccccc2)Oc2cccnc21 (centres undefined),?,1,11,?,0%,2
CN(c1ccccc1)S(=O)(=O)c1cccc(NC(=O)CSc2nncs2)c1,7.3µM*,-2,1,8.2µM*,4%,-4
COC(=O)c1cc(CSc2nc3ccccc3[nH]2)oc1C,15µM*,-6,29,23µM*,8%,-2
O=C(Nc1ccncc1)c1cc(C2CCCCN2C(=O)CCCc2ccccc2)on1 (centres undefined),16µM*,-9,2,15µM*,.,-8
COc1ccc(NC(=O)CSCC(=O)Nc2cccc3ncccc23)cc1,-22%,12,17,-17%,.,0
CN(C)S(=O)(=O)c1cccc(NC(=O)CN(CCO)CC(=O)Nc2cccc(S(=O)(=O)N(C)C)c2)c1,-4%,-5,30,10%,.,-2
CC(C)Oc1ccc(N2CC(C(=O)Nc3ccc(N4CCOCC4)cc3)CC2=O)cc1 (centres undefined),?,0,19,?,1%,4
c1ccc(CCn2c(C3CC3)nc3ccccc32)cc1,?,-2,8,26µM*,6%,4
CCOC(=O)C1CCCN(S(=O)(=O)CCNC(=O)c2cccc(OC)c2)C1 (centres undefined),-37%,1,-68*,-46%,.,2
CC1(OC(=O)c2cccs2)C(=O)C=C2C=C(C3CC3)OC=C2C1=O (centres undefined),-22%,0,15,12%,1%,-3
